Gal4-VP16 FLuc = Gal4-VP16 reporter inhibition counter-screen | Drosophila S2 Gal4-VP16 UAS-luciferase, luminescence, 20 h | Potency, µM (titrated, usually from 53.6 µM), hits mostly inhibitors | 3.5% of 310,000 active | AID 2546;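 also: Gal4-VP16 expression switched on by copper sulfate through the metallothionein promoter; nearly all actives have a fitted effect of over 50% in size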
RORgamma inh = blocks mouse ROR gamma transcriptional activity. P51450. Drosophila S2 Gal4-RORgamma UAS-luciferase reporter, 20 h. Potency, µM (series often up to 53.6 µM), usual class: inhibitors. 5.4% of 310,000 active. AID 2551; also: nearly all actives have a fitted effect of over 60% in size
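In this cell-based reporter format, copper sulfate (700 uM final) drives Gal4–ROR gamma fusion expression from a metallothionein promoter in Drosophila Schneider cells; compounds preincubated 1 hr, reporter read after 20 hr at ambient temperature.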
HEK293 tox = cytotoxicity in counter-screen for GLP-1R inverse agonists | HEK293 cAMP-luciferase reporter cells, luminescence, 24 h | Potency, µM (series often up to 38.3 µM), actives largely listed as inhibitors | 0.13% of 410,000 active | AID 624418;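 also: loss of luciferase light is scored as toxicity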
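Cells in DMEM/10% Nu serum/1% pen-strep, 1536-well format. Pre-incubated 12 h, dosed with 23 nL compound, incubated a further 24 h. Luciferase detection, 12 min at room temp, luminescence.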
GLP-1R inv ag = GLP-1 receptor (human) inverse agonism; P43220; HEK293 GLP-1R CRE-luciferase, luminescence, 24 h; GLP-1R form is constitutively active; Potency, µM (highest dose often 38.3 µM), most hits filed as inhibitors; 1.6% of 410,000 active; AID 624417; also: nearly all actives have a fitted effect of over 55% in size
Target sequence (P43220 whole entry, looked up): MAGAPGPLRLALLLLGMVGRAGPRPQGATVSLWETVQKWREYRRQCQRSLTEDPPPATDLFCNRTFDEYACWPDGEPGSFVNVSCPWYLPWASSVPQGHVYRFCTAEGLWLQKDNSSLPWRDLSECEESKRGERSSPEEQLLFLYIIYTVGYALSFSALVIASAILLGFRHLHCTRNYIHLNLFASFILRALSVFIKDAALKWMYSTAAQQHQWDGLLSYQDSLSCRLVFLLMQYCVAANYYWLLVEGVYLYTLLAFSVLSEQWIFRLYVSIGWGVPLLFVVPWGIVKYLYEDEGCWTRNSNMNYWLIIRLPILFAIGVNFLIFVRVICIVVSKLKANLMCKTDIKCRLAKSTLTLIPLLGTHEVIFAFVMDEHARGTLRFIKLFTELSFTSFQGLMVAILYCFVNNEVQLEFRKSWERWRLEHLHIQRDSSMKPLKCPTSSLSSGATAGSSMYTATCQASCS
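HEK293 cells stably co-expressing constitutively active GLP-1R and a cAMP-responsive luciferase reporter were seeded in DMEM with 10% Nu serum, given compounds after 12 h, and incubated 24 h at 37 deg C. Luminescence was then read.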
GLP-1R agonist = activates the human GLP-1 receptor; P43220; HEK293 GLP-1R CRE-luciferase, luminescence, 4-6 h; cells express a hypersensitive GLP-1R form; Potency, µM (doses to about 45.6 µM), usual class: activators; 0.007% of 380,000 active
Hits are given with their value; - = inactive; ? = inconclusive; . = no result given; [ ] = remark or other dose. Hits are enriched below; roughly 5.9% of the tested compounds scored in any of these assays. Calls follow the shape of the dose curve; as a rule, active = well fitted curve in the direction sought with a large enough effect; inconclusive = small, poorly fitted or top-dose-only effect, or another doubt; inactive = no such curve, though single readings can be large; an effect the other way counts as inactive or inconclusive.

SMILES	Gal4-VP16 FLuc	RORgamma inh	HEK293 tox	GLP-1R inv ag	GLP-1R agonist
C=C1C(=O)O[C@@H]2[C@H]3O[C@]3(C)CC/C=C(\C)CC[C@@H]12	.	.	-	-	-
COc1ccc(NC(=O)C(Cl)=C(Cl)Cl)cn1	-	-	-	-	-
O=S(=O)(c1ccc2oc(=S)[nH]c2c1)N1CCCCC1	-	-	-	-	-
COC(=O)c1ccc(C23CC4(C2)[C@H](CN(C)[C@@H]4c2ccccc2)C3c2ccc(C(F)(F)F)cc2)cc1 (stereo partly drawn)	-	-	-	10µM	-
COc1ccc(C2NC(=O)C(C#N)=C(S)N2c2ccccc2)cc1OC (stereo not drawn)	?	?	-	-	-
C=C1CCN(C(C(=O)O)C(C)C)S(=O)(=O)c2ccccc21 (stereo not drawn)	-	-	.	.	.
O=C(c1ccccc1)N1N=C(c2ccc(F)cc2)CC1c1ccc(F)cc1 (stereo not drawn)	.	.	-	10µM	-
CCOc1ccccc1CN1CCNC(=O)C1CC(=O)NCc1ccccn1 (stereo not drawn)	?	11µM	-	-	-
O=C(NC(NC(=S)Nc1c(Cl)cccc1Cl)C(Cl)(Cl)Cl)c1cccc([N+](=O)[O-])c1 (stereo not drawn)	8.9µM	?	13µM	5µM	-
CCOc1ccc2nc(SC3CC(=O)N(c4ccc(OC)cc4OC)C3=O)sc2c1 (stereo not drawn)	?	7.08µM	?	-	-
O=C(CC1C(=O)NCCN1Cc1ccc(-c2ccccc2)cc1)NCCOc1cccnc1 (stereo not drawn)	20µM	-	-	-	-
COC(=O)c1[nH]c2cc(OC)ccc2c1NC(=O)c1c(F)cccc1F	-	-	-	-	-
O=C(NC(=S)Nc1ccc(N2CCCC2)cc1)c1ccccc1[N+](=O)[O-]	5µM	4µM	-	-	-
CCn1c(CCc2ccccc2)n[nH]c1=S	?	8.91µM	-[7.66 µM]	-[7.66 µM]	-
COc1ccc(-n2ccnc2SCC(=O)Nc2cccc(OC)c2)cc1	.	.	-	?	.
CN(C)c1nc(C=C(C#N)C#N)c(Cl)n1-c1ccc(F)cc1	-	14µM	-	?	-
O=C1C2C3C=CC(CNS(=O)(=O)c4ccccc4)(O3)C2C(=O)N1c1ccc(Cl)cc1 (stereo not drawn)	?	-	-	-	-
COCCNC(=O)CSc1nc(-c2ccccc2C)nc2c1c(=O)n(C)c(=O)n2C	.	.	-	-	.
Cn1c(=O)[nH]c(=O)c2c1nc1n2CCN1c1ccccc1	.	.	-	-	-
Cc1nn(-c2ccccc2)c(Cl)c1C(=O)Nc1nnc(C2CCCCC2)s1	?	12.6µM	-	8.91µM	-
CCC1=C(OC(=O)N(CC)CC)N2C(=O)OC(=NCCOC)[C@]2(C)[C@H]2C1=CC[C@H]1C(=O)N(CC)C(=O)[C@H]12	-	-	.	.	.
FC(F)(F)c1cc(CO[C@H]2CCCN[C@H]2c2ccccc2)cc(C(F)(F)F)c1	-	25µM	.	.	.
CC(C)[C@@H](CC(=O)N[C@@H]1CCCC[C@H]1C(=O)N[C@H](CC(=O)N[C@@H](CCC(=O)O)CC(=O)O)Cc1ccccc1)NC(=O)C[C@H](Cc1ccccc1)NC(=O)[C@@H]1CNCC[C@H]1N	-	-	.	.	.
Oc1ccccc1-c1nc2c3ccccc3c3ccccc3c2[nH]1	-	-	-	?	-
COc1ccc(-c2noc(N3CCN(c4cccc(C)c4C)CC3)n2)cc1OC	.	.	-	-	.
SMILES	Gal4-VP16 FLuc	RORgamma inh	HEK293 tox	GLP-1R inv ag	GLP-1R agonist
Cc1ccc(N2CN(CCc3ccccc3)CNC2=S)cc1	12.6µM	5.01µM	-	?	-
COc1ccc(CCNc2ncnc3sccc23)cc1OC	0.63µM	?	-[0.307 µM]	-[0.307 µM]	-
Cc1sc(NC(=S)NC(=O)c2ccc(C(C)(C)C)cc2)c(C#N)c1C	11µM	0.56µM	-	-	-
O=C(NCCc1ccccc1)c1cc(-c2ccccc2)nc2n[nH]c(-c3ccccc3)c12	.	.	-	?	.
COc1ccc(-c2noc(CNS(=O)(=O)c3ccc(NC(C)=O)cc3)n2)cc1	-	-	-	-	-
O=C1CC(Sc2ncccn2)C(=O)N1c1ccccc1 (stereo not drawn)	-	?	-	-	-
CCOC(=O)[C@H]1[C@H]2COc3ccc(C)cc3[C@@H]2N2C(=O)c3cc(F)c(F)cc3NC(=O)[C@@]12C	.	.	-	?	-
CC(C(=O)Nc1cc(C(F)(F)F)ccc1Cl)n1nnc2sc3c(c2c1=O)CCCC3 (stereo not drawn)	.	.	-	-	.

Compound activity: PubChem, National Center for Advancing Translational Sciences (NCATS)
